# From PubChem BioAssay AID1508600 (Functional Genomics Laboratory (NCATS/FGL), 2020)
# Out of some 53,000 sequences screened, about 3,700 (7%) were called active.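 How the source made its calls: active means gene knockdowns whose robust z-score for IL-1 alpha signal is at least 2 or at most -2, so actives lie on both sides; inactive means the rest.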 This excerpt belongs to a sample that is enriched for actives.
# Test: Components of the Cytosolic LPS Sensing Pathway: Gene Identification via Genome-wide siRNA Screen;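 further: robust z of the log signal after scaling to non-targeting control siRNA wells of the plate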
# Conditions: RAW264.7 macrophages, IL-1a HTRF, actives lie on both sides, screened at 100 nM (by protocol), cells primed 5 h with Pam3CSK4 first
# In short: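 Three distinct siRNAs per gene were tested singly at 100 nM in RAW264.7 macrophages. Following Pam3CSK4 priming and 24 hour LipidA transfection, IL-1a secretion was read by HTRF.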
row,Sequence,z-score
1,GCGCAAAAGGACCUAUGAGTT against Rela,-0.342 (inactive)
2,GGACGAAGACACCAAAGUGTT against Camk2a,-1.31 (inactive)
3,GGUAGCUCUGAGACAAUUCTT against Pkhd1l1,0.857 (inactive)
4,CCUGACAGCACUUUGUGGATT against Arhgef4,0.481 (inactive)
5,GGCUGCACACAAUAUGAACTT against Mrm2,0.134 (inactive)
6,GUUGUGUUCUGAUUGUUUUTT against Olfr1020,2.03 (active)
7,GGAUUAAAGCAGAAUAUGATT against Paics,-0.561 (inactive)
8,CCUCCUUACAAGUUGAAGCTT against Tmem59l,-0.142 (inactive)
9,GCUAUUUUGGGACGAGUCATT against Col13a1,-0.7 (inactive)
10,CGCCCAUGUACAGAUUUGUTT against Olfr429,-2.33 (active)
11,GCCAAAGACUCUUAUAAGUTT against Bnc1,-0.455 (inactive)
12,GGUACCUGAGUCCAUCUCATT against Sntb1,-0.219 (inactive)
13,GGGUAUUGCUGGACAACGUTT against Col1a1,3.85 (active)
14,GGUGGAGAUUAUUCAUGUUTT against Dpp8,2.31 (active)
15,GCUACGUUCAGUUCCAUUGTT against Eddm3b,-0.321 (inactive)
16,GGAAUCAGUGACCUUUUUCTT against Arf2,-2.05 (active)
17,GGAUCACACUAGUAUUUUCTT against Sertad2,-0.923 (inactive)
18,GGAACUGUUUGACAGUGAGTT against Pex19,-0.811 (inactive)
19,GGCAAAGACGACCUCUCACTT against Vtcn1,-1.56 (inactive)
20,GCUGAUUAACCCUCAGUAUTT against Gpc6,-0.531 (inactive)
21,GCAACAAUUCUAACAGCUGTT against Lhfpl5,-0.138 (inactive)
22,GGAUGUUACGAAGAAGAUUTT against Ash1l,-0.664 (inactive)
23,GCUAUGACUUCAACGACUATT against Pcsk4,-0.309 (inactive)
24,GUAUUAUAGACACCUUGCATT against Phip,-0.835 (inactive)
25,GGACUGUGAACAACUUUCGTT against Tcim,-1.07 (inactive)
26,GGGCUCUAACAUCUUAUACTT against Tbc1d31,1.54 (inactive)
27,GGCUUGAUGAAGAGAAUAUTT against Oog4,-1.45 (inactive)
28,GCCUGAUCUACUGUGGUCCTT against Olfr1347,-0.167 (inactive)
29,GGCUUGACCUGCGUCUUCATT against 1700001P01Rik,0.736 (inactive)
